Measured values reported in the supplement of paper PMC11577813, “Eurasian spruce bark beetle detects lanierone using a highly expressed specialist odorant receptor, present in several functional sensillum types” (BMC Biology, 2024).
± gives the standard deviation of the averaged measurements.

Test system: lanierone-responsive B-neuron OSN class (ItypOR36)
Test: net action potential response of lanierone B-neuron (blank-subtracted) (spikes/s (Hz)); higher = stronger excitation
Settings: 10 µg on filter paper, neuron: B neuron (small spike amplitude)
Description: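 Single sensillum recordings from antennal olfactory sensilla of live adult Ips typographus. Each compound was 10 µg in paraffin oil, delivered as a 0.5 s puff. Net response = spikes in the first 0.5 s of response minus the 0.5 s pre-stimulus count, doubled to give Hz, with blank response subtracted. Values are for the small-spike lanierone-responsive B-neuron (putatively expressing ItypOR36), recorded in sensilla co-housing the A-neuron class; N = 1-4, averaged.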

[1] = co-localized A-neuron class: (4S)-cis-verbenol
[2] = co-localized A-neuron class: (5S,7S)-trans-conophthorin
[3] = co-localized A-neuron class: (+)-isopinocamphone
[4] = co-localized A-neuron class: (+)-trans-4-thujanol
[5] = co-localized A-neuron class: ipsdienol
[6] = co-localized A-neuron class: myrcene
[7] = co-localized A-neuron class: p-cymene

| SMILES | net action potential response [1] | net action potential response [2] | net action potential response [3] | net action potential response [4] | net action potential response [5] | net action potential response [6] | net action potential response [7] |
| --- | --- | --- | --- | --- | --- | --- | --- |
| CC12CCC(CC1=O)C2(C)C (racemic) [(±)-Camphor] | -2.67 ± 3.1 | 0 | -6.67 ± 2.3 | -1.5 ± 1 | -2.67 ± 6.1 | -2 | 1 ± 1.4 |
| CCC1CCC2(CCCO2)O1 (racemic) [(±)-Chalcogran] | -1.33 ± 5.8 | -4 ± 5.3 | -1.33 ± 2.3 | -1.5 ± 3.4 | -0.667 ± 1.1 | -8 | -2.67 ± 2.3 |
| CC1=CCC(C(C)C)=CC1 [γ-Terpinene] | -2 ± 5.3 | 0.5 ± 6 | -0.667 ± 6.1 | -0.5 ± 1.9 | 0 ± 6 | -6 | -4 ± 3.5 |
| C[C@H]1C(=O)C[C@H]2C[C@@H]1C2(C)C [(-)-Pinocamphone] | -2 ± 2 | -4 ± 8.7 | -1.33 ± 1.1 | 1 ± 3.8 | 0 ± 6 | 4 | -2 ± 3.5 |
| CC(=O)OCc1ccccc1 [Benzyl acetate] | 2.67 ± 6.4 | 2 ± 5.3 | 3.33 ± 6.1 | -0.5 ± 1.9 | -6.67 ± 3.1 | 0 | 0.667 ± 4.2 |
| C[C@]12CCC[C@](C)(OC1)O2 (racemic) [(±)-Frontalin] | -1.33 ± 8.1 | -2 ± 2 | 0 ± 7.2 | 0.5 ± 4.1 | 0 ± 4 | 0 | -4 ± 4 |
